PubChem BioAssay AID1159580 (chemical genetic matrix, 2015)
Hit rate of the full screen: of about 5,500 compounds, about 2,000 (36%) were called active. Roughly 18% stayed inconclusive and do not appear here. Cut-off read from the data, not from the text of the source: active = normalized growth mostly below about 0.91 (no sharp cut-off); inconclusive = no clear call, values can overlap the other calls; inactive = mostly above about 0.92. This is one part of the list.

Assay: chemical genetic growth profiling, strain panel (AID 1159580);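 note: tested at 20 µM; growth read once vehicle control cultures reached saturation at 30 °C; 1 = growth at the plate median or of vehicle wells; lower values mean less growth of the strain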
Details: growth OD

Measured: normalized growth

OC[C@H]1O[C@@](CO)(O[C@@H]2O[C@H](CO)[C@@H](O)[C@H](O)[C@H]2O)[C@@H](O[C@@H]2O[C@H](CO)[C@@H](O)[C@H](O)[C@H]2O)[C@@H]1O
active: S. cerevisiae deletion strains, locus YKR001C, strain vps1, active compounds read low 1.11 [resistant]
inactive: S. cerevisiae deletion strains, locus YJR043C, strain POL32, active compounds read low 1.04 | S. cerevisiae deletion strains, locus YJR066W, strain TOR1, active compounds read low 0.956 | S. cerevisiae deletion strains, locus YKL009W, strain mrt4, active compounds read low 1.03 | S. cerevisiae deletion strains, locus YKL068W, active compounds read low 0.997 | S. cerevisiae deletion strains, locus YKL085W, strain MDH1 (second series), active compounds read low 1.01 | S. cerevisiae deletion strains, locus YKL085W, strain MDH1, active compounds read low 1.01 | S. cerevisiae deletion strains, locus YKL160W, strain elf1, active compounds read low 1.02 | S. cerevisiae deletion strains, locus YKR026C, strain gcn3, active compounds read low 0.994 | S. cerevisiae deletion strains, locus YKR091W, strain srl3, active compounds read low 1.01 | S. cerevisiae deletion strains, locus YLL001W, strain dnm1, active compounds read low 0.996 | S. cerevisiae deletion strains, locus YLL026W, active compounds read low 1.02 | S. cerevisiae deletion strains, locus YLL041C, strain sdh2, active compounds read low 1.01 | S. cerevisiae deletion strains, locus YLR027C, strain aat2, active compounds read low 1.01 | S. cerevisiae deletion strains, locus YLR039C, strain RIC1, active compounds read low 1.18 | S. cerevisiae deletion strains, locus YLR058C, strain SHM2, active compounds read low 1.03 | S. cerevisiae deletion strains, locus YLR102C, strain apc9, active compounds read low 1.02 | S. cerevisiae deletion strains, locus YLR113W, strain HOG1, active compounds read low 0.986 | S. cerevisiae deletion strains, locus YLR221C, strain rsa3, active compounds read low 1.01 | S. cerevisiae deletion strains, locus YLR258W, strain gsy2, active compounds read low 1.02 | S. cerevisiae deletion strains, locus YLR262C, strain YPT6 (second series), active compounds read low 1 | S. cerevisiae deletion strains, locus YLR262C, strain YPT6, active compounds read low 1.16 | S. cerevisiae deletion strains, locus YLR268W, strain sec22, active compounds read low 1.05 | S. cerevisiae deletion strains, locus YLR320W, strain mms22, active compounds read low 1.03 | S. cerevisiae deletion strains, locus YLR330W, strain CHS5, active compounds read low 1.02 | S. cerevisiae deletion strains, locus YLR342W, strain FKS1 (second series), active compounds read low 1.08 | S. cerevisiae deletion strains, locus YLR342W, strain FKS1, active compounds read low 1.02 | S. cerevisiae deletion strains, locus YLR357W, strain rsc2, active compounds read low 0.991 | S. cerevisiae deletion strains, locus YLR370C, strain arc18, active compounds read low 1.03 | S. cerevisiae deletion strains, locus YLR371W, strain rom2, active compounds read low 0.999 | S. cerevisiae deletion strains, locus YLR384C, strain iki3, active compounds read low 1.01 | S. cerevisiae deletion strains, locus YLR418C, strain cdc73, active compounds read low 1.09 | S. cerevisiae deletion strains, locus YML016C, strain PPZ1, active compounds read low 1.01 | S. cerevisiae deletion strains, locus YML032C, strain rad52, active compounds read low 1.03 | S. cerevisiae deletion strains, locus YML120C, strain ndi1, active compounds read low 1.03 | S. cerevisiae deletion strains, locus YML124C, strain tub3, active compounds read low 1.01 | S. cerevisiae deletion strains, locus YMR058W, strain fet3, active compounds read low 1.02 | S. cerevisiae deletion strains, locus YMR078C, strain ctf18, active compounds read low 1.02 | S. cerevisiae deletion strains, locus YMR125W, strain sto1, active compounds read low 1.02 | S. cerevisiae deletion strains, locus YMR129W, active compounds read low 1.03 | S. cerevisiae deletion strains, locus YMR205C, strain PFK2, active compounds read low 1.04 | S. cerevisiae deletion strains, locus YMR223W, strain ubp8, active compounds read low 1.03 | S. cerevisiae deletion strains, locus YMR231W, strain pep5, active compounds read low 1.01 | S. cerevisiae deletion strains, locus YMR263W, strain SAP30, active compounds read low 1.02 | S. cerevisiae deletion strains, locus YMR307W, strain GAS1, active compounds read low 1.03 | S. cerevisiae deletion strains, locus YNL067W, strain RPL9B, active compounds read low 1.03 | S. cerevisiae deletion strains, locus YNL071W, strain lat1, active compounds read low 1.01 | S. cerevisiae deletion strains, locus YNL128W, strain TEP1, active compounds read low 1.03 | S. cerevisiae deletion strains, locus YNL183C, strain NPR1, active compounds read low 0.946 | S. cerevisiae deletion strains, locus YNL209W, strain ssb2, active compounds read low 1.02 | S. cerevisiae deletion strains, locus YNL233W, strain BNI4, active compounds read low 1.06 | S. cerevisiae deletion strains, locus YNL248C, strain rpa49, active compounds read low 1.01 | S. cerevisiae deletion strains, locus YNL250W, strain rad50, active compounds read low 1.03 | S. cerevisiae deletion strains, locus YNL271C, strain bni1, active compounds read low 1.02 | S. cerevisiae deletion strains, locus YNL298W, strain CLA4, active compounds read low 1.02 | S. cerevisiae deletion strains, locus YNL307C, strain MCK1, active compounds read low 1.01 | S. cerevisiae deletion strains, locus YNL322C, strain KRE1 (second series), active compounds read low 1.02 | S. cerevisiae deletion strains, locus YNR049C, strain mso1, active compounds read low 1.02 | S. cerevisiae deletion strains, locus YNR052C, strain pop2, active compounds read low 1.03 | S. cerevisiae deletion strains, locus YOL006C, strain TOP1, active compounds read low 1.23 | S. cerevisiae deletion strains, locus YOL012C, strain htz1 1.32 | S. cerevisiae deletion strains, locus YOL147C, strain pex11, active compounds read low 1 | S. cerevisiae deletion strains, locus YOR001W, strain rrp6, active compounds read low 1 | S. cerevisiae deletion strains, locus YOR061W, strain CKA2, active compounds read low 1.04 | S. cerevisiae deletion strains, locus YOR069W, strain VPS5, active compounds read low 1.02 | S. cerevisiae deletion strains, locus YOR070C, strain gyp1, active compounds read low 1.01 | S. cerevisiae deletion strains, locus YOR080W, strain dia2, active compounds read low 1.02 | S. cerevisiae deletion strains, locus YOR083W, strain WHI5, active compounds read low 1.01 | S. cerevisiae deletion strains, locus YOR106W, strain vam3, active compounds read low 1 | S. cerevisiae deletion strains, locus YOR136W, strain idh2, active compounds read low 1.02 | S. cerevisiae deletion strains, locus YOR144C, strain elg1, active compounds read low 1.02 | S. cerevisiae deletion strains, locus YOR184W, strain ser1, active compounds read low 1.06 | S. cerevisiae deletion strains, locus YOR231W, strain MKK1, active compounds read low 1 | S. cerevisiae deletion strains, locus YOR265W, strain rbl2, active compounds read low 1.01 | S. cerevisiae deletion strains, locus YOR270C, strain vph1, active compounds read low 1.05 | S. cerevisiae deletion strains, locus YOR290C, strain snf2, active compounds read low 0.981 | S. cerevisiae deletion strains, locus YOR316C, strain cot1, active compounds read low 1.02 | S. cerevisiae deletion strains, locus YPL051W, strain arl3, active compounds read low 1.01 | S. cerevisiae deletion strains, locus YPL055C, strain LGE1, active compounds read low 1.08 | S. cerevisiae deletion strains, locus YPL078C, strain atp4, active compounds read low 1 | S. cerevisiae deletion strains, locus YPL106C, strain sse1, active compounds read low 1.02 | S. cerevisiae deletion strains, locus YPL240C, strain hsp82, active compounds read low 1.03 | S. cerevisiae deletion strains, locus YPL256C, strain CLN2, active compounds read low 1 | S. cerevisiae deletion strains, locus YPR119W, strain clb2, active compounds read low 1.03 | S. cerevisiae deletion strains, locus YPR141C, strain kar3, active compounds read low 1.02 | S. cerevisiae deletion strains, locus YPR163C, strain tif3, active compounds read low 1.04 | S. cerevisiae deletion strains, locus YPR167C, strain met16, active compounds read low 1.02 | S. cerevisiae deletion strains, strain wtn01, active compounds read low 1.04 | S. cerevisiae strains, strain wild type, active compounds read low 1.04
